CHX counter – counter-screen hit for Shiga toxin inhibitors, cycloheximide; cell reporter, cycloheximide protein synthesis inhibition counterscreen; max response, %; actives 12% (n = 300,000); in the data active = max response mostly above about 13%, no sharp cut-off; inactive = mostly below about 14%; also: read at 38.3 µM for the half of the compounds with a filed dose; 0% is about no effect
Pf growth 48h – inhibits P. falciparum growth in the first generation, 48 h | P. falciparum luciferase growth in erythrocytes, 48 h | Potency, µM (doses to about 28.7 µM), inactives show top-dose activity change, negative = inhibition, actives largely listed as inhibitors | actives 5.9% (n = 310,000); also: potency is read from the fitted curve at half-maximal effect; % is scaled to controls: 0 for no effect and ±100 for the full control effect
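Growth was read as firefly luciferase luminescence after a 48 h, 37 C, 5% CO2 exposure of compounds to reporter-bearing P. falciparum cultures (0.1% parasitemia, 2% hematocrit final) in Albumax-supplemented RPMI 1640.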
Shiga toxin inh – blocks Shiga toxin action in Vero cells; AID 2315; actives 9.2% (n = 290,000); inhibition, % at 38.7 µM; Vero cells, Shiga toxin protein synthesis inhibition reporter; in the data active = inhibition mostly above about 28%, no sharp cut-off; inactive = mostly below about 43%; also: 0% is about no effect
Pf growth 96h – P. falciparum growth inhibition at 96 hour, primary screen for plastid delayed-death inhibitors | P. falciparum luciferase reporter growth, 96 h | Potency, µM (titrated, usually from 28.7 µM), for the others: top-dose activity change, negative = inhibition, actives largely listed as inhibitors | actives 6.9% (n = 320,000); also: potency is read from the fitted curve at half-maximal effect; % is scaled to controls: 0 for no effect and ±100 for the full control effect
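Plates of compound plus infected erythrocytes (2% hematocrit, 0.05% parasitemia final) incubate 96 hours, 37 C, 5% CO2. Detection reagent added; reduced luminescence from the parasites' luciferase reporter flags inhibition.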
Numbers without * were called inactive. Sampled rows, rich in hits. Any-hit rate of the full collection: about 21%. Unless noted, calls follow the shape of the dose curve; as a rule, active = well fitted inhibition curve with a large enough effect; inconclusive = small, poorly fitted or top-dose-only effect, or another doubt; inactive = no such curve, though single readings can be large or run the other way.

How did O=C(NCc1cccs1)c1cc(-c2cccs2)on1 do in these assays?
CHX counter: 41*; Pf growth 48h: 146%; Shiga toxin inh: 87*; Pf growth 96h: 0%

Results for C=C(C)CC(C)(C)C ?
CHX counter: -4; Shiga toxin inh: 20

How did COC(=O)C(Cc1ccc(OC(=O)c2ccccc2Cl)cc1)N1Cc2ccccc2C1=O (stereo not drawn) do in these assays?
CHX counter: 22*; Pf growth 48h: 87%; Shiga toxin inh: 38; Pf growth 96h: 48%

What do the screens show for `COc1cccc(NC(=O)C2CCC(CNS(=O)(=O)c3cccs3)CC2)c1` (stereo not drawn)?
CHX counter: -5; Pf growth 48h: 1%; Shiga toxin inh: -9; Pf growth 96h: inconclusive

Results for CN(C)C(=O)CSc1nnc2sc3ccccc3n12 ?
CHX counter: -1; Shiga toxin inh: 19; Pf growth 96h: 103%

Results for COc1ccccc1CCNC(=O)/C(=C/c1cccnc1)NC(=O)c1ccccc1 ?
CHX counter: -2; Pf growth 48h: -11%; Shiga toxin inh: -9; Pf growth 96h: 10µM*

How did Cc1ccc(C)c(Cn2c(O)c(N=NC(=S)Nc3ccccc3F)c3ccccc32)c1 do in these assays?
CHX counter: 9; Pf growth 48h: inconclusive; Shiga toxin inh: -6; Pf growth 96h: 11%

Results for COc1cc(CCC(=O)N2CCN(c3cccc(C)c3C)CC2)cc(OC)c1OC ?
CHX counter: 3; Pf growth 48h: inconclusive; Shiga toxin inh: -5; Pf growth 96h: inconclusive

How did CCC(=O)Nc1cccc(NC(=O)c2ccc(C)cc2Cl)c1 do in these assays?
CHX counter: 12; Pf growth 48h: 65%; Shiga toxin inh: 35; Pf growth 96h: inconclusive

Results for CN(C)C(=C(C#N)C#N)N1CCN(c2ccc(Cl)c(Cl)c2)CC1 ?
CHX counter: 1; Pf growth 48h: -6%; Shiga toxin inh: -1; Pf growth 96h: 43%

How did CCCCN(CCCC)C(=O)c1c[nH]c2ccc(S(=O)(=O)Nc3cccc(Cl)c3C)cc2c1=O do in these assays?
Pf growth 48h: 8%; Pf growth 96h: 28%

How did COc1ccc(OC)c(S(=O)(=O)N2CCN(c3ccccc3OC)CC2)c1 do in these assays?
CHX counter: -1; Pf growth 48h: 8%; Shiga toxin inh: -3; Pf growth 96h: -10%

Results for O=C(CSc1ncn[nH]1)N1N=C2/C(=C/c3ccco3)CCCC2C1c1ccco1 (stereo not drawn) ?
CHX counter: -1; Pf growth 48h: 12µM*; Shiga toxin inh: -6

Results for O=C(c1cc(C2CC2)nn1-c1ccccc1)N1CCN(Cc2ccccc2F)CC1 ?
Pf growth 48h: inconclusive; Pf growth 96h: -8%

Results for CCC[C@H]1C[C@H](C(=O)NC(C(C)Cl)C2O[C@@H](SC)C(OP(=O)(O)O)[C@@H](O)[C@@H]2O)N(C)C1 (stereo partly drawn) ?
CHX counter: -7; Shiga toxin inh: -5

What do the screens show for `CC1(C)CC(=O)N(c2ccc(C#N)cc2)C(=O)C1`?
CHX counter: -3; Pf growth 48h: 19%; Shiga toxin inh: -11; Pf growth 96h: -19%

Results for CC(=O)NC(C(=O)N1CCC(c2nc3ccccc3s2)CC1)C(C)C (stereo not drawn) ?
CHX counter: -2; Pf growth 48h: 3%; Shiga toxin inh: -9; Pf growth 96h: 77%

Results for CCCn1c(SC(C(=O)Nc2cccc(OC)c2)c2ccccc2)nc2ccccc2c1=O (stereo not drawn) ?
CHX counter: -2; Pf growth 48h: 0%; Shiga toxin inh: -15; Pf growth 96h: 0%

What do the screens show for `CC(C)(CNC(=O)c1cc([N+](=O)[O-])ccc1N1CCC(Cc2ccccc2)CC1)N1CCOCC1`?
Pf growth 48h: 9.3µM*; Pf growth 96h: inconclusive

How did CCOc1cccc2cc(-c3cn4cc(C)ccc4n3)c(=O)oc12 do in these assays?
CHX counter: 14; Pf growth 48h: 164%; Shiga toxin inh: 36*; Pf growth 96h: inconclusive

What do the screens show for `COc1ccc(N(CC(=O)N2CCOCC2)S(C)(=O)=O)cc1OC`?
CHX counter: -4; Pf growth 48h: -5%; Shiga toxin inh: -3; Pf growth 96h: 13µM*

What do the screens show for `CCOc1ccc(-c2cn(CCC#N)cn2)cc1`?
CHX counter: 15*; Pf growth 48h: 30%; Shiga toxin inh: 18; Pf growth 96h: 6.6µM*

Results for C/C(=N\NC(=O)c1cccc(Br)c1)c1ccc(Br)cc1 ?
CHX counter: 33*; Pf growth 48h: 40%; Shiga toxin inh: 54*; Pf growth 96h: 66%

Results for CCOC(=O)c1c(NC(=O)CSc2nnc(-c3c[nH]c4ccccc34)n2CCOC)sc2c1CCCCC2 ?
CHX counter: 1; Pf growth 48h: inconclusive; Shiga toxin inh: -5; Pf growth 96h: 9.3µM*

How did O=C(Cc1cccc2ccccc12)N/N=C/c1ccc(OC(=O)/C=C/c2ccco2)cc1 do in these assays?
CHX counter: -2; Pf growth 48h: 12µM*; Shiga toxin inh: 14; Pf growth 96h: inconclusive

What do the screens show for `CCOC(=O)c1sc2nc(C)c([N+](=O)[O-])c(COC)c2c1N`?
CHX counter: 0; Pf growth 48h: 10µM*; Shiga toxin inh: 6; Pf growth 96h: -9%

How did CCCC1CC(C(=O)NC(C(C)Cl)C2OC(SC)C(O)C(O)C2O)N(C)C1 (stereo not drawn) do in these assays?
CHX counter: -2; Pf growth 48h: 0.083µM*; Shiga toxin inh: -3; Pf growth 96h: 0.0029µM*

Results for COc1cnc(-c2ccccc2)nc1Oc1ccc(C(C)(C)C)cc1 ?
CHX counter: 1; Pf growth 48h: inconclusive; Shiga toxin inh: 3; Pf growth 96h: inconclusive

How did Cc1ccc(-c2nc(NC(=O)CSc3nnc(C)s3)ns2)cc1 do in these assays?
CHX counter: 23*; Shiga toxin inh: 77*; Pf growth 96h: -32%

Results for Cc1ccc(NC(=O)C2CC(=O)N(Cc3ccccc3)C2)cc1S(=O)(=O)N1CCCCCC1 (stereo not drawn) ?
CHX counter: -2; Pf growth 48h: inconclusive; Shiga toxin inh: -8; Pf growth 96h: 12µM*

How did COc1ccc(CN(C)CC2CCCN(CCc3ccc(Cl)cc3)C2)cc1OC (stereo not drawn) do in these assays?
CHX counter: -3; Pf growth 48h: inconclusive; Shiga toxin inh: -19; Pf growth 96h: -10%

What do the screens show for `Oc1cc(NCCN2CCOCC2)cc2cccnc12`?
Pf growth 48h: 4.7µM*; Pf growth 96h: inconclusive

What do the screens show for `Cc1ccc(NC(=O)CN2C(=O)N/C(=C/c3ccc(C)s3)C2=O)cc1`?
CHX counter: 2; Pf growth 48h: 18%; Shiga toxin inh: 23; Pf growth 96h: inconclusive

What do the screens show for `C=CCn1c(SCC(=O)NCCCC)nc2scc(-c3ccco3)c2c1=O`?
CHX counter: -1; Pf growth 48h: 13µM*; Shiga toxin inh: -3; Pf growth 96h: inconclusive

How did COC(=O)c1ccc(N2CCOCC2)c(F)c1 do in these assays?
CHX counter: 7; Shiga toxin inh: 16; Pf growth 96h: 94%

How did CC(=O)Nc1ccc(N=Cc2ccc[nH]2)cc1 do in these assays?
CHX counter: 15; Pf growth 48h: 29%; Shiga toxin inh: 41; Pf growth 96h: inconclusive

Bioassay records (PubChem)
